# According to PubChem BioAssay (Tox21):
# Records with an inconclusive call do not appear. Where a call stands in place of a potency, no number is given. Values without a mark were called inactive. Calls of active or inactive are those of the source. Calls follow the shape of the dose curve; as a rule, active = well fitted inhibition curve with a large enough effect in the signal ratio in the repeat runs; inconclusive = weak or mixed curves, or effect the other way; inactive = flat fitted curve, though single readings scatter; the % refers to the signal ratio.
# Assay: qHTS assay for small molecule disruptors of the mitochondrial membrane potential (AID 720635)
# Conditions: HepG2 mitochondrial membrane potential, Mito-MPS dye ratio; series mostly up to 83.2 µM
# Source text: U.S. Tox21 Program National Center for Advancing Translational Sciences [NCATS] NIH Chemical Genomics Center [NCGC] U.S. Environmental Protection Agency [EPA] National Institutes of Environmental Health Sciences [NIEHS] National Toxicology Program [NTP] U.S. Food and Drug Administration [FDA] Tox21 Assay Overview: Mitochondrial membrane potential (MMP), one of the parameters for mitochondrial function, is generated by mitochondrial electron transport chain that creates an electrochemical gradient by a series of redox reactions. This gradient drives the synthesis of ATP, a crucial molecule for various cellular processes. Measuring MMP in living cells is commonly used to assess the effect of chemicals on mitochondrial function. […] The dye accumulates in the mitochondria of healthy cells as aggregates, with red fluorescence. The mitochondrial potential collapses and the dye can no longer accumulate in the mitochondria and remains in the cytoplasm in monomers, with green fluorescence.
# Tox21 Assay Protocol Summary: 2,000 HepG2 cells in 5 uL/well were dispensed into black, clear-bottom 1536-well plates using a Multidrop Combi (Thermo Scientific) dispenser. The assay plates were incubated overnight at 37C to allow cells to attach to the wells, followed by the transfer of 23 nL compound or DMSO vehicle by a pin tool (Kalypsys). The plates were incubated for 1 hr at 37C and 5% CO2, followed by the addition of 5 uL of 2X Mito-MPS dye (BD Biosciences) into each well using Flying Reagent Dispenser (Aurora Discovery) and then following 30 min incubation at 37C. Fluorescence intensity (490nm excitation and 535nm emission for monomers; and 540nm excitation and 590nm emissions for aggregates) was measured using an Envision plate reader.
# Potency is read from the fitted curve at half-maximal effect.
SMILES,Potency,"ratio activity, negative = MMP loss"
Cc1ccc2ccccc2c1[N+](=O)[O-],inactive,
CC(=O)CC/C=C(\C)CC/C=C(\C)CC/C=C(\C)CCC=C(C)C,inactive,
CCCCC(CC)COCCC#N (stereo not given),inactive,
CCCC(=O)OCCC(C)C,inactive,
COC(=O)c1cc(Cl)ccc1[N+](=O)[O-],inactive,
CCCCCCCCCCCCCCCCCCCl,,-5.25% [at 8.08 µM]
NC(=O)c1cc[n+](CC2=C(C(=O)[O-])N3C(=O)[C@@H](NC(=O)Cc4cccs4)[C@H]3SC2)cc1,inactive,
C/C(=C(\CCO)SS/C(CCO)=C(\C)N(C=O)Cc1cnc(C)nc1N)N(C=O)Cc1cnc(C)nc1N,inactive,
Cc1ccc2c(Cl)cc(Cl)c(O)c2n1,9.44 µM (active),
CCc1ccc2c(c1)C(=O)c1ccccc1C2=O,13.7 µM (active),
NC(=O)c1ccccc1C(N)=O,61.4 µM (active),
CC(C)NC(=O)c1ccccc1N,inactive,
CCC(C)C1N=C(C)C(C)S1 (stereo not given),inactive,
O=C1OC(=O)C2CC=CCC12 (stereo not given),inactive,
CC1(C)CC(=O)CC(C)(C)N1,inactive,
COc1ccc(/C=C/S(=O)(=O)NC(=O)c2ccc(C)cc2Cl)cc1,61.1 µM (active),
O=[N+]([O-])c1ccc(Cl)cc1Cl,inactive,
O=C1C=CCCC1,inactive,
CCCC1CCCC(=O)O1 (stereo not given),inactive,
CCOCCn1c(N2CCCN(C)CC2)nc2ccccc21,inactive,

SMILES,Potency,"ratio activity, negative = MMP loss"
Cc1ccc(S(=O)(=O)NC(=O)NC2CCCC2)cc1,inactive,
CCc1ccc(C(=O)C(C)CN2CCCCC2)cc1 (stereo not given),inactive,
CC1(COc2ccc(CC3SC(=O)NC3=O)cc2)CCCCC1 (stereo not given),6.68 µM (active),
CCC(=O)O[C@@H]1C[C@H]2CC[C@]1(C)C2(C)C,inactive,
CC(C(=O)O)c1ccc2c(c1)Cc1cccnc1O2 (stereo not given),inactive,
CCOC(OCC)OCC,inactive,
C=Cc1ccc(C=C)cc1,inactive,
CC(C)C[C@H](NC(=O)[C@H](Cc1ccccc1)NC(=O)c1cnccn1)B(O)O,inactive,
CCN(CCCCOC(=O)c1ccc(OC)c(OC)c1)C(C)Cc1ccc(OC)cc1 (stereo not given),inactive,
O=c1[nH]nc(-c2ccc([N+](=O)[O-])o2)o1,43.3 µM (active),
CCC(CC)C(=O)O,inactive,
CCc1c(C)[nH]c2c1C(=O)C(CN1CCOCC1)CC2 (stereo not given),inactive,
CCCCCCCCCCCCCCCCN,inactive,
CCCCCCCCC(=O)OCC(C)OC(=O)CCCCCCCC (stereo not given),inactive,
c1ccc(CN(Cc2ccccc2)Cc2ccccc2)cc1,30.6 µM (active),
O=C(O)c1cc(C(=O)O)cc([N+](=O)[O-])c1,inactive,
CC(=O)c1cccnc1,inactive,
Cc1ccc(NC(=O)c2ccc(CN3CCN(C)CC3)cc2)cc1Nc1nccc(-c2cccnc2)n1,2.11 µM (active),
NC(=O)c1ccccc1,inactive,
O=C(O)c1ccccc1-n1cc(C(=O)O)c(=O)c2cc(Nc3c(F)cc(F)cc3Cl)c(Cl)cc21,inactive,
